From PubChem BioAssay (Tox21) come the findings set out here.

Unmarked numbers belong to inactive results. Inconclusive results are not listed. The source made the active and inactive calls. Unless noted, calls come from the whole dose curve; as a rule, active = well fitted curve in the direction sought with a large enough effect in the repeat runs; inconclusive = weak or mixed curves; inactive = no such curve, though single readings can be large; an effect the other way counts as inactive or inconclusive.

A short description of test [1]: qHTS RealTime-Glo MT Cell Viability Assay in HEK293 cells - 8 hour (AID 1224887). Note: top concentration of the series differs between compounds; nearly all actives have a fitted effect of over 50% in size. The gist of the method:
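Luminescence readout at each listed time point; HEK293, 600 cells/well, RealTime-Glo MT reagent added with cells; compounds pinned (23 nL in DMSO) after 5 h at 37 C; continuous culture at 37 C.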
(In qHTS, concentration-response curves come from the screen itself.)

Test [2] can be described thus: A CellTox Green Cytotoxicity Assay to monitor cytotoxicity in HEK293 cells - 16 hour (AID 1224888). Note: nearly all actives have a fitted effect of over 35% in size. Note: potency is the fitted concentration of half-maximal effect. The gist of the method: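 Read-out: fluorescence of a cell-impermeant cyanine dye staining DNA of dead cells, proportional to cytotoxicity. HEK293, 600 cells/well with reagent, compound (23 nL DMSO) added after 5 h; reads at 0, 8, 16, 24, 32, 40 h.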
Test [3] in a line: qHTS RealTime-Glo MT Cell Viability Assay in HepG2 cells - 0 hour (AID 1224889). Note: nearly all actives have a fitted effect of over 50% in size. The gist of the method: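 HepG2 cells were seeded at 600 cells/well together with NanoLuc luciferase and a cell-permeant prosubstrate, preincubated 5 h at 37 C/5% CO2, then pin-dosed with compounds in DMSO. Nonlytic luminescence from viable cells was read at each time point.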
The nature of test [4]: qHTS assay to identify small molecule antagonists of the estrogen receptor alpha (ER-alpha) signaling pathway using the BG1 cell line in the presence of 0.1 nM 17-beta-estradiol - cell viability counter screen (AID 1259241). Note: nearly all actives have a fitted effect of over 40% in size. A digest of the protocol: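 In this screen, hormone-deprived VM7Luc4E2 cells were seeded at 4,000 per well, dosed with compound and 0.1 nM estradiol final, and incubated 22 hr at 37C and 5% CO2; fluorogenic live-cell protease signal reported viability.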

Test [5] is described as follows: qHTS assay to identify small molecule antagonists of the androgen receptor (AR) signaling pathway using the MDA cell line in the presence of 0.5 nM R1881 - cell viability counter screen (AID 1259242). Note: nearly all actives have a fitted effect of over 45% in size. A digest of the protocol: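 Live-cell protease fluorescence, CellTiter-Fluor, 30 min at 37C. Cells: MDA-kb2, 3,000/well, preincubated 5 hr. Compounds plus 0.5 nM R1881 final, 16 hr, 37C, 0% CO2.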

In test [6] the target is Androgen receptor (Homo sapiens) (UniProt P10275). Kind of test: qHTS assay to identify small molecule antagonists of the androgen receptor (AR) signaling pathway using the MDA cell line in the presence of 0.5 nM R1881 (AID 1259243). Note: nearly all actives have a fitted effect of over 50% in size. Note: potency is the fitted concentration of half-maximal effect. A digest of the protocol: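 MDA-kb2, MMTV-luc (AR/GR elements); 3,000 cells/well; cpd + 0.5 nM R1881 final; 16 hr 37C, 0% CO2; ONE-Glo 30 min RT; luminescence.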

Test [7] concerns the target Estrogen receptor (Homo sapiens) (UniProt P03372). As to the kind of experiment: qHTS assay to identify small molecule antagonists of the estrogen receptor alpha (ER-alpha) signaling pathway using the BG1 cell line in the presence of 0.1 nM 17-beta-estradiol (AID 1259244). Note: nearly all actives have a fitted effect of over 50% in size. The gist of the method: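 Luminescence after ONE-Glo (30 min, room temperature) measured ERE-luciferase activity in VM7Luc4E2 cells treated 22 h with compound and 0.1 nM final 17beta-estradiol as stimulator.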

Test [8] is described as follows: qHTS assay to identify small molecule HDAC inhibitors (AID 1259364).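 Note: wild-type HCT-116 cells with endogenous class I/II HDAC activity; top concentration of the series differs between compounds; nearly all actives have a fitted effect of over 45% in size.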 The gist of the method:
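HCT-116 (wild type), 1,500 cells/well, overnight; compound 2 hr 37C 5% CO2; HDAC-Glo I/II reagent 30 min RT; luminescence readout.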

The nature of test [9]: qHTS assay to identify small molecule HDAC inhibitors - cell viability counter screen (AID 1259365). The gist of the method:
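Measured quantity is CellTiter-Glo luminescence from wild-type HCT-116 cells after compound incubation of 2hr at 37C, 5% CO2; reagent developed 30min at room temperature.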

Test [10] can be described thus: qHTS assay to identify small molecule agonists of the sonic hedgehog signaling (Shh) pathway - cell viability counter screen (AID 1259366). Note: nearly all actives have a fitted effect of over 50% in size. The gist of the method: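 In quantitative high-throughput format, 3T3 Gli1-Luc cells were exposed to compounds for 24hr and multiplexed for viability using CellTiter-Fluor, incubated 1hr at 37C before the fluorescence read.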

Test [11] is described as follows: qHTS assay to identify small molecule antagonists of the sonic hedgehog signaling (Shh) pathway - cell viability counter screen (AID 1259367). Note: nearly all actives have a fitted effect of over 55% in size. A digest of the protocol: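 Cytotoxicity was assessed in parallel with Shh reporter activity by measuring live-cell protease fluorescence (CellTiter-Fluor) in NIH/3T3 cells stably carrying Gli1-Luc, treated with compound under conditioned medium stimulation for 23 hr plus 1 hr reagent incubation.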

Test [12] in a line: qHTS assay to identify small molecule agonists of the sonic hedgehog signaling (Shh) pathway (AID 1259368; calls by dose curve;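 note: NIH/3T3-derived 3T3Gli1-Luc cells carrying a stable Gli1-driven firefly luciferase reporter; series mostly up to about 92 µM; nearly all actives have a fitted effect of over 15% in size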). The gist of the method:
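Read-out: firefly luciferase luminescence from a Gli1 response element reporter stably integrated in NIH/3T3-derived 3T3Gli1-Luc cells, measured 30 min at room temperature after reagent addition. Compound exposure lasted 24 hr at 37 C, 5% CO2.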

Test [13] has as its target Estrogen receptor beta (Homo sapiens) (UniProt Q92731). As to the kind of experiment: qHTS assay to identify small molecule agonists of the estrogen receptor beta (ER-beta) signaling pathway (AID 1259377; active = well fitted activation curve with a large enough effect in the signal ratio in the repeat runs, not every such curve was filed as active; the % refers to the signal ratio; note: potency is the fitted concentration of half-maximal effect). The gist of the method:
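Reporter cells (HEK293T, ER-beta-UAS-bla) receive compounds or DMSO after a 6 hr pre-incubation. They then incubate 16 hr at 37C/5% CO2, and fluorescence from LiveBLAzer B/G substrate is measured after 2 hours at room temperature.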

Test [14] in a line: qHTS assay to identify small molecule agonists of the androgen receptor (AR) signaling pathway in the presence of an antagonist - cell viability counter screen (AID 1259379).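 Note: MDA-kb2 human breast cancer cells carrying an MMTV luciferase reporter; series mostly up to about 92 µM; nearly all actives have a fitted effect of over 25% in size.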 The gist of the method: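 Viability counter screen: CellTiter-Fluor fluorescence, measured in the same wells as the luciferase read-out. MDA-kb2 cells, 3,000/well, with nilutamide at 3.0uM final and compounds at 15 concentrations, 16 hr at 37C, 0% CO2.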

Test [15] in a line: qHTS assay to identify small molecule agonists of the estrogen receptor beta (ER-beta) signaling pathway - cell viability counter screen (AID 1259380). Note: nearly all actives have a fitted effect of over 30% in size. The gist of the method:
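Luminescence read-out (CellTiter-Glo, 30 min, room temp) taken in the same wells as the beta-lactamase reporter assay; ER-beta-UAS-bla HEK293T cells exposed to DMSO-dissolved compounds for 16 hr at 37C in 2% charcoal-stripped FBS medium.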

The target in test [16] is Androgen receptor (Homo sapiens) (UniProt P10275). Kind of test: qHTS assay to identify small molecule agonists of the androgen receptor (AR) signaling pathway in the presence of an antagonist (AID 1259381; calls by dose curve; note: nearly all actives have a fitted effect of over 15% in size). The gist of the method:
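Luciferase read-out (ONE-Glo, 30min room temperature) in MDA-kb2 MMTV-reporter cells; agonist mode run in presence of AR antagonist nilutamide, 3.0uM final. Compounds tested as 15-point series, 16hr exposure at 37C, 0% CO2.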

Test [17] can be described thus: qHTS assay to identify small molecule phospholipidosis (PLD) inducers (AID 1259344; active = well fitted curve in the direction sought with a large enough effect; an effect the other way counts as inactive or inconclusive). A digest of the protocol: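 Cells (HepG2, 900 per well) attach for 4 h, receive LipidTOX Red and compound together, incubate 24 h at 37 C, are fixed 30 min with paraformaldehyde/Hoechst, then imaged at one site per well.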
Test [18] in a line: qHTS assay to identify small molecule antagonists of the sonic hedgehog signaling (Shh) pathway (AID 1259369; calls by dose curve; note: nearly all actives have a fitted effect of over 45% in size). A digest of the protocol:
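Luminescence readout: firefly Luc under Gli1 response element in 3T3Gli1-Luc cells (NIH/3T3 clone). Antagonist mode, stimulation by conditioned medium; compound exposure 24hr at 37 C, 5% CO2.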

Test [19] has as its target Estrogen receptor beta (Homo sapiens) (UniProt Q92731). As to the kind of experiment: qHTS assay to identify small molecule antagonists of the estrogen receptor beta (ER-beta) signaling pathway (AID 1259378; active = well fitted inhibition curve with a large enough effect in the signal ratio in the repeat runs, not every such curve was filed as active; the % refers to the signal ratio). The gist of the method:
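ER-beta-UAS-bla HEK293T (GripTite) cells in 2% charcoal-stripped FBS medium were preincubated 6 hr at 37C, dosed with compound, then stimulated with 1 nM E2 (final) for 16 hr; beta-lactamase reporter read by B/G FRET fluorescence after 2 hr substrate loading.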

A short description of test [20]: A CellTox Green Cytotoxicity Assay to monitor cytotoxicity in HepG2 cells - 8 hour (AID 1224890). Note: nearly all actives have a fitted effect of over 45% in size. Note: potency is the fitted concentration of half-maximal effect. The gist of the method: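 HepG2, 600 cells/well premixed w/ CellTox Green; 5 h settle, 37 C/5% CO2; pintool cpd add (DMSO); 37 C, 40 h; fluorescence read at 0, 8, 16, 24, 32, 40 h.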

Chain of Estrogen receptor (Homo sapiens) (P03372 whole entry, looked up): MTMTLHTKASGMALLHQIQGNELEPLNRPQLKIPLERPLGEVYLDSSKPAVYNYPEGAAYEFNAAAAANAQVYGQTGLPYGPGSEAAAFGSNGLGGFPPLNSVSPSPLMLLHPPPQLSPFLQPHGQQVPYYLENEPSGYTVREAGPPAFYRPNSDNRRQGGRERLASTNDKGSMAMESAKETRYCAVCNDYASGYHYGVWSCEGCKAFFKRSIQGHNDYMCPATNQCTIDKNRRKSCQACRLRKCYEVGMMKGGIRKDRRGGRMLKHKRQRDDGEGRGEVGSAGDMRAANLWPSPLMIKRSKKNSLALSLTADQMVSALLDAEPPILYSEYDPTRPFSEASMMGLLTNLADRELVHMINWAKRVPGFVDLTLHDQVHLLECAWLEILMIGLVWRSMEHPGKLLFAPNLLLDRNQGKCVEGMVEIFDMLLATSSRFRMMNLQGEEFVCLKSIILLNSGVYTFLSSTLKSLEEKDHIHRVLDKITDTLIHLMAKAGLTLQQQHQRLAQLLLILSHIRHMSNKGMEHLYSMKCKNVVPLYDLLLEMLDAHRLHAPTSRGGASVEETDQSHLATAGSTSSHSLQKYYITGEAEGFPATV
Chain of Androgen receptor (Homo sapiens) (P10275 whole entry, looked up): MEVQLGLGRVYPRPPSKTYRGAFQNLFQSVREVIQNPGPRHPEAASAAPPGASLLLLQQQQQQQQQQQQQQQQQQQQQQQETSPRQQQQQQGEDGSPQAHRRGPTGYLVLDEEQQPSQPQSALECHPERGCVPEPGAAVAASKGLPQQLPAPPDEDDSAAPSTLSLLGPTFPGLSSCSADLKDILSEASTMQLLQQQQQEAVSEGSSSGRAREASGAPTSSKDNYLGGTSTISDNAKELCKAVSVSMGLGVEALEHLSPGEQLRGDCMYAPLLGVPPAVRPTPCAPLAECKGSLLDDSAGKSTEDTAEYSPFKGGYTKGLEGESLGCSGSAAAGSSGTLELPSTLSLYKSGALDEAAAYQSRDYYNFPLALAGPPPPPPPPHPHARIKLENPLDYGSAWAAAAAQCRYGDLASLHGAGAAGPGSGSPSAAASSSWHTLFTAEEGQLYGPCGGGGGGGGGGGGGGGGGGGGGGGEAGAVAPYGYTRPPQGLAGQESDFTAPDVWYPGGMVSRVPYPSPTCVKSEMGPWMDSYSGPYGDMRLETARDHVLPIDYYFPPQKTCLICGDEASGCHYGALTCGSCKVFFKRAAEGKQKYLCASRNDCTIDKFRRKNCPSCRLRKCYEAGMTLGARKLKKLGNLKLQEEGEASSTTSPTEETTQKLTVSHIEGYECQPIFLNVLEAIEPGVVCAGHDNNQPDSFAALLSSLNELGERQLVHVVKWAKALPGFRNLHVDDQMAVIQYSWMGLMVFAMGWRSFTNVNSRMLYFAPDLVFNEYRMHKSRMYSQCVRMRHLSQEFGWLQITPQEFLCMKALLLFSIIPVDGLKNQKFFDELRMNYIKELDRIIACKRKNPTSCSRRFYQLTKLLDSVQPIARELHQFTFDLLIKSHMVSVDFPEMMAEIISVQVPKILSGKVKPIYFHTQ
Chain of Estrogen receptor beta (Homo sapiens) (Q92731 whole entry, looked up): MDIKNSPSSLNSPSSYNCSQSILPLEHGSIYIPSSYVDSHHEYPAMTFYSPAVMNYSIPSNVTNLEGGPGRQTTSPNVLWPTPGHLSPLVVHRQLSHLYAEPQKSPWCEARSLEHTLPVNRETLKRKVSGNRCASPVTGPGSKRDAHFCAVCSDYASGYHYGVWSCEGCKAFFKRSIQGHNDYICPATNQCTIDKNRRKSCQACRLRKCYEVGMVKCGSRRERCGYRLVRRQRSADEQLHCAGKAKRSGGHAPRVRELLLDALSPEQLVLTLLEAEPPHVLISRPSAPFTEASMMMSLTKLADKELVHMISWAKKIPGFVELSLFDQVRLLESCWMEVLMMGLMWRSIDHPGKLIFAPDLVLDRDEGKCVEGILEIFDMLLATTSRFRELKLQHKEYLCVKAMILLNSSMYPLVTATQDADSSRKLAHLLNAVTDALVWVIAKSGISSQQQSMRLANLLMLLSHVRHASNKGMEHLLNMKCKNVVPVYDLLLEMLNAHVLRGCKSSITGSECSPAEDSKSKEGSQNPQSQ

For the molecule `CCC(=O)Oc1ccc2c(c1)CC[C@@H]1[C@@H]2CC[C@@]2(C)[C@H]1C[C@@H](OC(=O)CC)[C@@H]2OC(=O)CC`, the Potency entry in [1], in test [2], in test [3] and in test [8] was “inactive” each time. The result in [4], in test [5], in [7], in test [9], in test [10] and in test [11] was inactive. For the same molecule, the molecule was called inactive in test [12], in test [14], in test [15] and in [16]. Further, the Potency in test [6] is 8.41 µM (active); in [13], 0.0211 µM (active).

As to `Nc1nnnn1-c1ccccc1`, the Potency result in test [1], in [2], in test [3], in test [18] and in test [19] was “inactive” in each case. The outcome in test [4], in [5], in test [7], in test [17], in test [9] and in [10] was inactive. For the same molecule, the outcome in [11], in test [12], in [14] and in [15] was inactive.

On to `CCCCCCCCCOC(=O)CCCCC(=O)OCCCCCCC`, for which the Potency result in [1], in test [3] and in [18] was “inactive” each time. In addition, the Potency in test [2] was 27.5 µM (active); in [20], 38.9 µM (active). Further, the result in test [4], in test [5], in [9], in [10], in [11] and in [12] was inactive. Further, the result in test [14] and in [15] was inactive.

As for `CCCCSCCCC`, the Potency entry in [1], in [2], in [3], in test [20], in test [8] and in [18] was “inactive” throughout. For the same molecule, the Potency result in [13] and in test [19] was “inactive” in each case. Moreover, the result in [4], in test [9], in test [10], in test [11], in test [12] and in test [14] was inactive.

Take `CCOCCOCC`: the Potency entry in test [1], in [2], in test [20], in test [8], in test [18] and in test [13] was “inactive” in each case. Also, the Potency result in [19] was “inactive”. The result in test [4], in [5], in test [7], in [9], in test [10] and in test [11] was inactive. Besides, the call in [12] and in test [14] was inactive.

Consider `CC(C)[C@H]1CC[C@H](C)C[C@@H]1O`, for which the Potency entry in [1], in test [2], in test [3], in test [20], in test [6] and in [8] was “inactive” throughout. Also, the Potency result in [13] and in [19] was “inactive” throughout. The outcome in test [4], in test [9], in test [10], in test [11], in [12] and in test [14] was inactive. The call in test [15] and in test [16] was inactive.

As to `COc1cc2c(cc1OC)CN(C(=O)[C@H](C)N[C@@H](CCc1ccccc1)C(=O)O)[C@H](C(=O)O)C2`, the Potency result in [1], in [2], in test [20], in test [8], in [18] and in [13] was “inactive” each time. Further, in test [19], the Potency entry is “inactive”. Besides, the outcome in test [4], in [5], in [7], in test [9], in test [10] and in test [11] was inactive. Further, the molecule was classed as inactive in test [12] and in [14].

On to `CO[Si](CCCn1c(=O)n(CCC[Si](OC)(OC)OC)c(=O)n(CCC[Si](OC)(OC)OC)c1=O)(OC)OC`, for which the Potency entry in test [1], in test [2], in [3], in [20], in test [8] and in test [18] was “inactive” throughout. The outcome in test [4], in test [5], in test [9], in test [10], in test [11] and in test [12] was inactive. Further, the result in test [14] and in test [15] was inactive.
